The structures appear in SMILES notation. Inconclusive results are not listed. Calls of active or inactive are those of the source. Calls follow the shape of the dose curve; as a rule, active = well fitted inhibition curve with a large enough effect; inconclusive = small, poorly fitted or top-dose-only effect, or effect the other way; inactive = no such curve, though single readings can be large or run the other way.
% is scaled to controls: 0 for no effect and ±100 for the full control effect; potency is read from the fitted curve at half-maximal effect.

A short description of the test: Concentration response confirmation VP16 counterscreen for inhibitors of ROR gamma transcriptional activity. Also: nearly all actives have a fitted effect of over 70% in size. The note with it: Drosophila S2 Gal4-VP16 UAS-luciferase, luminescence, 20 h; series mostly up to 46.1 µM; activity change, negative = inhibition: at the top concentration. From the text: NIH Molecular Libraries Probe Production Network [MLPCN] NIH Chemical Genomics Center [NCGC] MLPCN Grant: R03 DA026211-01 Assay Provider: Dan Littman, New York University Assay Overview: The retinoic acid-related orphan receptor (ROR) gamma is a transcription factor that has a central role in the differentiation of Th17 cells, a subset of T helper cells that secrete the inflammatory cytokines IL-17, IL-17F, and IL-22. Th17 cells have been implicated in graft versus host disease, autoimmune disease and asthma. ROR gamma is induced in naive T helper cells in the presence of TGF-beta combined with IL-6, IL-21, or IL-23, and thereafter directs the expression of the Th17 lineage cytokines. To identify nonspecific inhibitors, a Drosophila Schneider cell line was stably transfected with two vectors: a gene expressing a fusion of the Gal4 DNA binding domain and the transactivation domain of the viral transcription factor VP16, under the control of the metallothionine promoter and a Photinus luciferase reporter regulated by the Gal4 binding site enhancer, UAS. […] Small molecule inhibitors that inhibit components common to the RORgt and VP16 assays, such as the Gal4 DNA binding domain or the UAS luciferase reporter, will be active in both assays and thus scored as nonspecific.
Assay Protocol Summary: For screening, 600 cells in 4 uL/well were dispensed into white solid 1536-well plates (Grenier) using a solenoid-based dispenser. Following transfer of 23 nL compound or DMSO vehicle by a pin tool, the plates were incubated 1 hr at ambient temperature, and 1 uL/well copper sulfate (700 uM final concentration) was added. The plates were centrifuged 15 s at 1000 RPM and incubated 20 hr at ambient temperature. After addition of 1.5 uL Photinus luciferase detection reagent, the plates were incubated 10 min at ambient temperature and then read by an ViewLux (Perkin Elmer) to detect luminescence.
Turning to `c1ccc(Cn2c(-c3ccccc3)c[n+]3c2SCCC3)cc1`, the “activity change, negative = inhibition” value was -16.3% (inactive).
On to `CCN(CC)c1ccc2cc(-c3nc4ccccc4[nH]3)c(=O)oc2c1`, for which the Potency is 9.96 µM (active).
In the case of `Cc1nnc(SCC(=O)Nc2ccc(S(=O)(=O)Nc3ccc(Cl)nn3)cc2)s1`, the “activity change, negative = inhibition” value was -1.14% (inactive).
As for `COC(=O)Cn1c(CN2CCc3ccccc3C2)nc2c1c(=O)n(C)c(=O)n2C`, the Potency was 6.28 µM (active).
As for `S=c1[nH]nc(-c2cc(-c3ccccn3)nc3ccccc23)o1`, the “activity change, negative = inhibition” value is 20.8% (inactive).
Same read-out and setting: under `COc1ccc(-c2cc(-c3nnc(COC(=O)c4ccncc4)o3)c3ccccc3n2)cc1OC` stands -17.6% (inactive).
In the case of `COc1ccc(-c2cc(C(F)(F)F)nc(S(=O)(=O)CCCC(=O)Nc3cccnc3Cl)n2)cc1OC`, the Potency is 9.96 µM (active).
Take `Cc1cc(-c2ccccc2)nc(N2CCC(C(=O)NCc3ccccc3Cl)CC2)n1`: the “activity change, negative = inhibition” value was 11.3% (inactive).
Still for that read-out and setting: under `CCOC(=O)[C@@H]1[C@H]2COc3ccccc3[C@@H]2N2C(=O)N(c3ccc(OC)cc3)C(=O)[C@@]12C` stands 4.72% (inactive); under `COc1nc(N/N=C/c2cc3c(cc2Br)OCO3)nc(N2CCOCC2)n1`, 2.66% (inactive); under `O=[N+]([O-])c1ccccc1/C=C/C=N/n1c(-c2ccccc2)n[nH]c1=S`, 17.5% (inactive).
On the same count and under the same terms, the same measure for `O=C1c2ccccc2C(=O)c2c1ccc1c(=O)n(C3CCCCC3)[nH]c21`: -27.9% (inactive).
As for `COC(=O)c1ccc(Oc2cc(C)nc(-n3nc(C)cc3C)n2)cc1`, the Potency was 7.91 µM (active).
On to `O=C(O)/C=C/C(=O)Nc1ccccc1SC(F)(F)F`, for which the “activity change, negative = inhibition” value was 4.95% (inactive).
Still for that read-out and setting: the same measure for `O=C(Cn1c(=O)oc2ccc(Cl)cc21)Nc1ccon1`: -9.8% (inactive); for `Cc1cc(C)c(S(=O)(=O)NCCn2ccc3ccccc32)c(C)c1`: -83.6% (inactive).
Take `Cc1nc2c(-c3ccc(F)cc3)cnn2c(N)c1-c1ccccc1`: the Potency was 0.281 µM (active).
On to `Cc1ccc(OCCn2cc(C(=S)N3CCCC3)c3ccccc32)cc1C`, for which the Potency was 25 µM (active).
Turning to `CC(=O)c1cnc2nc(C(F)(F)F)nn2c1C`, the “activity change, negative = inhibition” value was 1.06% (inactive).
For `O=C(CCCN1C(=O)/C(=C/c2ccccc2Cl)SC1=S)NNC(=O)c1ccc(Cl)cc1Cl`, the Potency is 4.45 µM (active).
Consider `Cc1ccc(NC2=C(Cl)C(=O)OC2OC(=O)c2ccco2)cc1` (stereo not given), for which the “activity change, negative = inhibition” value is -1.27% (inactive).
With `COc1ccc(-c2cc(-c3ccccc3)n[nH]2)c(O)c1`, the Potency was 19.9 µM (active).
For the compound `CCOC(=O)c1sc(NC(=O)c2sc(C)nc2C)nc1C`, the “activity change, negative = inhibition” value was -0.602% (inactive).
Turning to `CC1Oc2ccccc2N(CC(=O)NCCN2CCOCC2)C1=O` (stereo not given), the “activity change, negative = inhibition” value is -6.52% (inactive).
On the same count and under the same terms, under `COc1ccc(CNS(=O)(=O)c2ccc3c(c2)CCN3C(=O)C2CC2)cc1` stands -5.25% (inactive).
Turning to `CCN1CCCc2cc(CN(CCN3CCOCC3)C(=S)Nc3ccc(C)cc3)ccc21`, the Potency was 11.2 µM (active).
For the compound `CN1CCN(CCC(=O)Nc2cccc(F)c2)CC1`, the “activity change, negative = inhibition” value is 10.5% (inactive).
Turning to `O=C(CN1CCCCCC1)Nc1ccc(S(=O)(=O)N2CCOCC2)cc1`, the “activity change, negative = inhibition” value was -10.3% (inactive).
For the compound `O=C(O)c1ccccc1SC1CC(=O)N(c2ccc3c(c2)OCO3)C1=O` (stereo not given), the Potency was 19.9 µM (active).
For `CCOC(=O)c1nnsc1Nc1ccc(C)c(C)c1`, the “activity change, negative = inhibition” value was 22.9% (inactive).
In the case of `O=c1c2cc(Br)ccc2[nH]c(=S)n1Cc1cccnc1`, the Potency was 11.2 µM (active).
Take `Cn1nnnc1NCc1ccccc1F`: the “activity change, negative = inhibition” value was 6.76% (inactive).
On the same count and under the same terms, under `CCOc1cc(C)c(S(=O)(=O)NC2CCCCC2)cc1C` stands -11.3% (inactive).
On to `COC1CCCCC1Nc1cc(C)ccc1C` (stereo not given), for which the “activity change, negative = inhibition” value was -4.68% (inactive).
Same read-out and setting: under `O=C(CSc1n[nH]c(=O)n1-c1ccc2c(c1)OCCO2)Nc1ccccc1` stands 6.27% (inactive); under `Cn1c(=O)[nH]c(=O)c2c1nc(NCc1ccco1)n2Cc1ccccc1Cl`, 11.1% (inactive); under `Cc1ccccc1C(=O)OC1OC(=O)C(Cl)=C1Nc1ccccc1` (stereo not given), 11.1% (inactive).
For `COc1cccc(-c2cc(C(=O)N3CCc4ccccc4C3)[nH]n2)c1`, the “activity change, negative = inhibition” value is -10.7% (inactive).
The same measure, in the same setting: under `O=C(NC(=S)Nc1nc(-c2ccccc2)cs1)c1cccnc1` stands 16.5% (inactive).
With `COc1cccc(Cn2c(NCc3ccco3)nc3c2c(=O)n(C)c(=O)n3C)c1`, the Potency was 2.81 µM (active).

The record behind these values is PubChem BioAssay AID2763 (National Center for Advancing Translational Sciences (NCATS), 2010).
